Results published in PubChem BioAssay.
Activity calls are given as the source filed them.

Experiments:
[1] = tested on: Plasmodium falciparum Sir2 (PF13_0152, Sir2A); assay: pfSir2 binders on small-molecule microarrays, primary screen, biochemical, small-molecule microarray, 635 nm fluorescence (AID 1098); conditions: small-molecule microarray binding, fluorescence 635 nm; higher = more signal;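 also: score merges spot fluorescence intensity with its signal-to-noise ratio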
[2] = small-molecule microarray binders of probe aDKK1, primary screen, biochemical, biotinylated probe, 635/667 nm fluorescence (AID 1099); conditions: higher = more signal;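 also: score merges 667nm spot fluorescence with signal to noise across triplicate slides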
[3] = small-molecule microarray binders of probe aCHRDL2, primary screen, biochemical, biotinylated probe, 635/667 nm fluorescence (AID 1100); conditions: higher = more signal
[4] = splicing luciferase reporter signal modulators, primary screen, spliceosome inhibition project, cell-based, HEK293, splice +/- reporter (AID 1101); conditions: luminescence, 24 h, higher = more signal, called active from +8 up or from −8 down;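 also: HEK293 cells carrying a splicing-competent luciferase reporter gene; test concentration not given here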
[5] = target: Fibroblast growth factor 10 (Homo sapiens) (UniProt O15520); assay: FGF10 binders on small-molecule microarrays, primary screen, biochemical, small-molecule microarray, 635 nm fluorescence (AID 1102); conditions: FGF10 binding, fluorescence 635 nm, higher = more signal
Chain of Fibroblast growth factor 10 (Homo sapiens) (O15520 whole entry, looked up): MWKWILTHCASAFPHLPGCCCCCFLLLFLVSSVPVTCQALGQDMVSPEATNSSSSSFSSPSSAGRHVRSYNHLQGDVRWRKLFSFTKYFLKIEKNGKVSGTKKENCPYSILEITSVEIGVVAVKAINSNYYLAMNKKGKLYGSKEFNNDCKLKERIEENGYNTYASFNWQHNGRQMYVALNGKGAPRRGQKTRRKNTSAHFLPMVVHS

[6] = tested on: glycogen synthase kinase-3 (GSK3A per assay name; protocol says GSK3B); assay: GSK3 binders on small-molecule microarrays, primary screen, biochemical, small-molecule microarray, 635 nm fluorescence, GSK3A (AID 1103); conditions: small-molecule microarray binding, fluorescence 635 nm; higher = more signal; also: the record names both GSK3A and GSK3B
[7] = target: Epidermal growth factor receptor (Homo sapiens) (UniProt P00533); assay: EGFR binders on small-molecule microarrays, primary screen, biochemical, small-molecule microarray, 635 nm fluorescence (AID 1104); conditions: EGFR binding, higher = more signal;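 also: score merges 667 nm emission intensity with spot signal to noise over triplicate slides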
Chain of Epidermal growth factor receptor (Homo sapiens) (P00533 whole entry, looked up): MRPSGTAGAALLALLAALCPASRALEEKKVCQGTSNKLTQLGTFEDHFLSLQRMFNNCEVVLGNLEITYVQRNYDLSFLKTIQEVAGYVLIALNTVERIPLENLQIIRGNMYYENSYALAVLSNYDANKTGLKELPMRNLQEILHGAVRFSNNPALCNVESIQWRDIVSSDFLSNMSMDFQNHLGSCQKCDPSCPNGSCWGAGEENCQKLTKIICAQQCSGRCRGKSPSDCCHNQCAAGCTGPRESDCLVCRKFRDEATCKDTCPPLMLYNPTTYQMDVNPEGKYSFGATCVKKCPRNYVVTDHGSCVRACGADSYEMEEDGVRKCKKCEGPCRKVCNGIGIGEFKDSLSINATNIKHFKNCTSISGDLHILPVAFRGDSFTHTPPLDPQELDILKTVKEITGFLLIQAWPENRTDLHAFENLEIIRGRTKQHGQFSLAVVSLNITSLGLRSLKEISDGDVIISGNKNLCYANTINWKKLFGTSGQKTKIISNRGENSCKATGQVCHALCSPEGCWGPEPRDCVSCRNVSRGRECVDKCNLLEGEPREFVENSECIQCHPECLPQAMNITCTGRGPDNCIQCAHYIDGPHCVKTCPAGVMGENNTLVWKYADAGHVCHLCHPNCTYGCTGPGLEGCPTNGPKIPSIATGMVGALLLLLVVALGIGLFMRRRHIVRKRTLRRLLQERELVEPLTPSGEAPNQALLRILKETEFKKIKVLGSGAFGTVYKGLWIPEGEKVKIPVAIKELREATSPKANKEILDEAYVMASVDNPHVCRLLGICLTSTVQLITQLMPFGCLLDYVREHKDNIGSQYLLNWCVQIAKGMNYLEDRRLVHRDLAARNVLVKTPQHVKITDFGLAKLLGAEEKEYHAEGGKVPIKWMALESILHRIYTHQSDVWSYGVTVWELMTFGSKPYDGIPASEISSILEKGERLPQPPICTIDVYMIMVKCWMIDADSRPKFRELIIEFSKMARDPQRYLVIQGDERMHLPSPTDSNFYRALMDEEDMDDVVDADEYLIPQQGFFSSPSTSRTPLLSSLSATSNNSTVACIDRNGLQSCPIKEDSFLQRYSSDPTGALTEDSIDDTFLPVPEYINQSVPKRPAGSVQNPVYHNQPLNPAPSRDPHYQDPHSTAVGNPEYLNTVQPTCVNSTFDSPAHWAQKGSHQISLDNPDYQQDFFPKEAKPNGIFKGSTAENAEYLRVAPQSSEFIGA

[8] = target: Follistatin-related protein 3 (Homo sapiens) (UniProt O95633); assay: FSTL3 binders on small-molecule microarrays, primary screen, biochemical, small-molecule microarray, 635 nm fluorescence (AID 1105); conditions: FSTL3 binding, higher = more signal;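 also: score merges emission near 667 nm and signal to noise per printed spot across three slides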
Chain of Follistatin-related protein 3 (Homo sapiens) (O95633 whole entry, looked up): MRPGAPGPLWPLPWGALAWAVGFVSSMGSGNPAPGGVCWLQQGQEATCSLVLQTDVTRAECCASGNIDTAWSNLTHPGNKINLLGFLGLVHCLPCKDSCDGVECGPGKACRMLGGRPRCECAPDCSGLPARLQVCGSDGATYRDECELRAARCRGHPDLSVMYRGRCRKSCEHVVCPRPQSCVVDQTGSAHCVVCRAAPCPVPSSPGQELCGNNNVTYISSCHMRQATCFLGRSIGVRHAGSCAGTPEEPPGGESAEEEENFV

[9] = target: Dickkopf-related protein 1 (Homo sapiens) (UniProt O94907); assay: DKK1 binders on small-molecule microarrays, primary screen, biochemical, small-molecule microarray, 635 nm fluorescence scan (AID 1106); conditions: DKK1 binding, higher = more signal;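 also: score merges emission near 667 nm with signal to noise over three replicate slides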
Chain of Dickkopf-related protein 1 (Homo sapiens) (O94907 whole entry, looked up): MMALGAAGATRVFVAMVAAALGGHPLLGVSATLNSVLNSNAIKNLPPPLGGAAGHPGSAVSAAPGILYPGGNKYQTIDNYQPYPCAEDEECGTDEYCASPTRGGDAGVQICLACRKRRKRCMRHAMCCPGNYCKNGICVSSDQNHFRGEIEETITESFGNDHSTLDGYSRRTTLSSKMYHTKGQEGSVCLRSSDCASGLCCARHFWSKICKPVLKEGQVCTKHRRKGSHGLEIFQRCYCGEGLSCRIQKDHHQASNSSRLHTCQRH

[10] = tested on: Inhibin beta A chain (activin A); assay: INHBA (activin A) binders on microarrays, primary screen, biochemical, small-molecule microarray, 635 nm fluorescence scan (AID 1107); conditions: small-molecule microarray binding, higher = more signal;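 also: mouse activin A protein probed at 4.33 µg/mL on printed slides; score merges bound-protein fluorescence near 667 nm with spot signal-to-noise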
[11] = tested on: Human papillomavirus type 1a protein E7 (residues 44-93); assay: HPV1a E7 fragment binders on microarrays, primary screen, biochemical, small-molecule microarray, residues 44-93, 635 nm fluorescence (AID 1108); conditions: small-molecule microarray binding, fluorescence 635 nm; higher = more signal;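 also: E7 fragment applied at 1 µg/mL in TBST for 1 h at 4 C; score combines spot fluorescence with its signal to noise ratio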
[12] = modulators of HCV replicon luciferase signal, primary screen, HCV replication inhibitor project, Huh7 cells, luciferase reporter (AID 1109); conditions: 48 h, higher = more signal;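 also: huh7 hepatoma cells harbouring a luciferase neomycin HCV replicon reporter; luciferase luminescence as measure of HCV replicon replication; test concentration not given here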
[13] = target: Left-right determination factor 2 (Homo sapiens) (UniProt O00292); assay: LEFTY2 binders on small-molecule microarrays, primary screen, biochemical, small-molecule microarray, 635 nm fluorescence scan (AID 1110); conditions: LEFTY2 binding, higher = more signal
Chain of Left-right determination factor 2 (Homo sapiens) (O00292 whole entry, looked up): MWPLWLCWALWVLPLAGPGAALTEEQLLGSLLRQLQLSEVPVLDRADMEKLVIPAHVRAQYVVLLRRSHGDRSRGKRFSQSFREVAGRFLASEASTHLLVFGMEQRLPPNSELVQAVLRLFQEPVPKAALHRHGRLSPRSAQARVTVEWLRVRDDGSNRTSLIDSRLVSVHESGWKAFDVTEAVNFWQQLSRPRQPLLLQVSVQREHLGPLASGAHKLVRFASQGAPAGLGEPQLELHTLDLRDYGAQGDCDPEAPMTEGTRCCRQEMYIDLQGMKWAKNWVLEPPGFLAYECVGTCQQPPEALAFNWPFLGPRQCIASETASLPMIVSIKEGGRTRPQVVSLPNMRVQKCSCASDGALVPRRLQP

[14] = target: Calmodulin-1 (Homo sapiens) (UniProt P0DP23); assay: CALM1 binders on microarrays, EGTA buffer, profiling panel, biochemical, small-molecule microarray, Cy5-labelled CALM1 (AID 1111); conditions: Cy5-CALM1 binding fluorescence, higher = more signal;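 also: labelled calmodulin applied in Tris saline Tween buffer holding calcium plus EGTA and DTT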
[15] = target: Calmodulin-1 (Homo sapiens) (UniProt P0DP23); assay: calcium-bound CALM1 binders on microarrays, profiling panel, artefact control for SMM control-protein annotation, biochemical, small-molecule microarray, Cy5-labelled CALM1, plus calcium (AID 1112); conditions: Cy5-CALM1 binding fluorescence, higher = more signal;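 also: score merges spot fluorescence with signal to noise from triplicate slides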
[16] = small-molecule microarray binders of probe aWnt5a, primary screen, biochemical, biotinylated probe, 635/667 nm fluorescence (AID 1113); conditions: higher = more signal;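 also: score merges 667 nm fluorescence intensity with signal-to-noise per printed feature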
[17] = small-molecule microarray binders of probe aShh, primary screen, biochemical, biotinylated probe, 635/667 nm fluorescence (AID 1114); conditions: higher = more signal;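 also: probe is biotin-labelled aShh protein from a stem cell growth factor screen; measures binding of labelled protein to compounds printed on the slide; score merges feature fluorescence at 667 nm with signal-to-noise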
[18] = small-molecule microarray binders of probe aNog, primary screen, biochemical, biotinylated probe, 635/667 nm fluorescence (AID 1115); conditions: higher = more signal;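 also: probe is biotinylated aNog protein used at 0.15 µg/mL for 1 h at 4 C; z-score combines 667 nm fluorescence of each spot with its signal to noise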
[19] = target: Torsin-1A-interacting protein 1 (Homo sapiens) (UniProt Q5JTV8); assay: LAP1 binders from COS7 cell lysate, primary screen, small-molecule microarray, 635/667 nm fluorescence (AID 1116); conditions: COS7-hLAP1 lysate binding, 635 nm fluorescence, higher = more signal
Chain of Torsin-1A-interacting protein 1 (Homo sapiens) (Q5JTV8 whole entry, looked up): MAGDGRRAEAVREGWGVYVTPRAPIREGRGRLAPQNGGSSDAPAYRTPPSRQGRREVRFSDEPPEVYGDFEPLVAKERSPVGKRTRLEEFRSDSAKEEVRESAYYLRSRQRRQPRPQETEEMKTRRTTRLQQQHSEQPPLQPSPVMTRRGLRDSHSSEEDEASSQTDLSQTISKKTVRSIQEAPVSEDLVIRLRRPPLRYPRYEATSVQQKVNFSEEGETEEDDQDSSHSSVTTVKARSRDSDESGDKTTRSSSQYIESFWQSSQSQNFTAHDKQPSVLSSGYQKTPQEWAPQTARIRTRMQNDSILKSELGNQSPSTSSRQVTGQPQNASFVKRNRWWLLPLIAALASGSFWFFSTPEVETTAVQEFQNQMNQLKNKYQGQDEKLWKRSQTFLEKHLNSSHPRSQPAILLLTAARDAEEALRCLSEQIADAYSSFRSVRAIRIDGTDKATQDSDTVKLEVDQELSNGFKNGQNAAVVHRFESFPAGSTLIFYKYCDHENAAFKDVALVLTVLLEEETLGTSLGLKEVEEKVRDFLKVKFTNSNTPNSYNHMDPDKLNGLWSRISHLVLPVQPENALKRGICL

[20] = target: Alpha-bungarotoxin (Bungarus multicinctus) (UniProt P60615); assay: alpha-bungarotoxin binders on microarray, profiling panel, artefact control for SMM control protein annotation, biochemical, small-molecule microarray, Alexa647 label, 635/667 nm fluorescence (AID 1117); conditions: alpha-BTX-A647 binding fluorescence, higher = more signal
Chain of Alpha-bungarotoxin (Bungarus multicinctus) (P60615 whole entry, looked up): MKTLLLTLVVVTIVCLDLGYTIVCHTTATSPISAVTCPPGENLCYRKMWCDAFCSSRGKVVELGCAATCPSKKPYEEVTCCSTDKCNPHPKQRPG

In the case of `COc1ccc(C#Cc2ccc3c(c2)[C@]2(C(=O)N3)[C@H](c3ccc(O)cc3)N3[C@H](c4ccccc4)[C@H](c4ccccc4)OC(=O)[C@H]3[C@@H]2C(=O)O)cc1`, the composite z-score [1] is reported as 1.04, the composite z-score [2] is reported as -0.901 and the composite z-score [3] is reported as -0.596. The z-score [4] was -0.518 (inactive), the composite z-score [5] was 0.368 and the composite z-score [6] was 0.74. For the same compound, the composite z-score [7] was -0.209, the composite z-score [8] was -0.114 and the composite z-score [9] was -0.474. The composite z-score [10] was 0.326, the composite z-score [11] was 1.19 and the z-score [12] was -0.327. The composite z-score [13] was -0.172, the composite z-score [14] was 0.69 and the composite z-score [15] was 0.805. It also gave a composite z-score [16] of 0.0293, a composite z-score [17] of -0.315 and a composite z-score [18] of 1.49. For the same compound, the composite z-score [19] was 0.684 and the composite z-score [20] was -0.0251.
For `CC(C)N1C(=O)C[C@@](C(=O)NCCCN(C)C)(c2ccc([N+](=O)[O-])cc2)[C@H]1c1ccc(CO)cc1`, the composite z-score [1] was -0.133, the composite z-score [2] was -0.253 and the composite z-score [3] was 0.692. For the same compound, the z-score [4] was 0.313 (inactive), the composite z-score [5] was -0.532 and the composite z-score [6] was -0.777. It also gave a composite z-score [7] of -0.496, a composite z-score [8] of -0.309 and a composite z-score [9] of -0.197. The composite z-score [10] was 0.698, the composite z-score [11] was -0.218 and the z-score [12] was -0.581. For the same compound, the composite z-score [13] was -0.438, the composite z-score [14] was -0.194 and the composite z-score [15] was -0.774. It also gave a composite z-score [16] of -0.113, a composite z-score [17] of 0.0062 and a composite z-score [18] of -0.141. The composite z-score [19] was 0.0945 and the composite z-score [20] was 0.942.
`COC(=O)c1c(CC[C@@H](CO)NC(=O)N[C@H](Cn2cc(C3(O)CCCCC3)nn2)C(C)C)oc(C(C)=O)c1C(=O)OC` showed a composite z-score [1] of 0.997, a composite z-score [2] of -0.0398 and a composite z-score [3] of -0.446. For the same compound, the z-score [4] was -1.66 (inactive), the composite z-score [5] was 1.07 and the composite z-score [6] was 0.859. For the same compound, the composite z-score [7] was 0.557, the composite z-score [8] was 1.1 and the composite z-score [9] was 0.788. The composite z-score [10] was 0.368, the composite z-score [11] was 1.01 and the z-score [12] was -0.415. The composite z-score [13] was 0.724, the composite z-score [14] was 0.169 and the composite z-score [15] was -0.715. For the same compound, the composite z-score [16] was 0.002, the composite z-score [17] was 0.151 and the composite z-score [18] was 0.141. For the same compound, the composite z-score [19] was 0.748 and the composite z-score [20] was 1.65.
Compound `O=C(NCC(F)(F)F)[C@@H]1c2ccccc2C(=O)N(Cc2ccccc2C(F)(F)F)[C@H]1c1ccc(CO)cc1` has a composite z-score [1] of 1.78, a composite z-score [2] of 0.757 and a composite z-score [3] of 0.805. For the same compound, the z-score [4] was -0.335 (inactive), the composite z-score [5] was -0.141 and the composite z-score [6] was -0.677. For the same compound, the composite z-score [7] was -0.79, the composite z-score [8] was -0.604 and the composite z-score [9] was -0.377. For the same compound, the composite z-score [10] was 0.547, the composite z-score [11] was -0.315 and the z-score [12] was -0.941. For the same compound, the composite z-score [13] was -1.02, the composite z-score [14] was 0.0216 and the composite z-score [15] was 0.792. For the same compound, the composite z-score [16] was -0.276, the composite z-score [17] was 0.0044 and the composite z-score [18] was -0.101. It also gave a composite z-score [19] of -0.121 and a composite z-score [20] of -0.695.
`C[C@H]1NC(=O)[C@@]23C(=O)N[C@@H](Cc4ccccc4)C2[C@H](C)[C@@]2(C)O[C@H]2C3/C=C/C/C=C\CNC(=O)[C@H](Cc2ccccc2)NC1=O` (stereo not given in full) showed a composite z-score [1] of 1.29, a composite z-score [2] of -0.354 and a composite z-score [3] of -0.427. The z-score [4] was 0.106 (inactive), the composite z-score [5] was 0.932 and the composite z-score [6] was 0.138. The composite z-score [7] was 0.199, the composite z-score [8] was 1.01 and the composite z-score [9] was 0.689. For the same compound, the composite z-score [10] was 1.34, the composite z-score [11] was 0.395 and the z-score [12] was -1.02. The composite z-score [13] was 0.154, the composite z-score [14] was 0.15 and the composite z-score [15] was -0.849. For the same compound, the composite z-score [16] was -0.0445, the composite z-score [17] was -0.0533 and the composite z-score [18] was -0.196. The composite z-score [19] was -0.285 and the composite z-score [20] was 0.107.
`C=CCN1C(=O)[C@@]2(CCS(=O)(=O)c3ccccc3)N=C(c3ccc(OCCCO)cc3)O[C@H]2c2ccccc21` showed a composite z-score [1] of 1.32, a composite z-score [2] of 0.331 and a composite z-score [3] of 0.482. The z-score [4] was 0.095 (inactive), the composite z-score [5] was 0.69 and the composite z-score [6] was 1.33. It also gave a composite z-score [7] of 0.958, a composite z-score [8] of 1.14 and a composite z-score [9] of 0.822. The composite z-score [10] was 1.18, the composite z-score [11] was 1.42 and the z-score [12] was -1.97. The composite z-score [13] was 0.876, the composite z-score [14] was 1.94 and the composite z-score [15] was -0.313. It also gave a composite z-score [16] of 0.0215, a composite z-score [17] of -0.304 and a composite z-score [18] of 0.906. For the same compound, the composite z-score [19] was 0.791 and the composite z-score [20] was 1.22.
For `O=C1NC(=O)C2C1C=CC(C(O)c1c(F)cccc1Cl)N2Nc1ccc(Cl)cc1Cl` (stereo not given), the composite z-score [1] was 1.49, the composite z-score [2] was 1.4 and the composite z-score [3] was 1.41. For the same compound, the z-score [4] was 1.57 (inactive), the composite z-score [5] was 0.185 and the composite z-score [6] was 0.249. It also gave a composite z-score [7] of -0.391, a composite z-score [8] of 0.0256 and a composite z-score [9] of -0.367. For the same compound, the composite z-score [10] was 1.29, the composite z-score [11] was 0.635 and the z-score [12] was -0.133. It also gave a composite z-score [13] of -0.536, a composite z-score [14] of 2.33 and a composite z-score [15] of 1.01. For the same compound, the composite z-score [16] was 0.0923, the composite z-score [17] was 0.0782 and the composite z-score [18] was 1.42. The composite z-score [19] was 2.71 and the composite z-score [20] was 2.76.
With `COC(=O)C(CC#Cc1ccc2c(c1)[C@]1(C(=O)N2)[C@H](c2ccccc2OCCO)N2[C@H](c3ccccc3)[C@H](c3ccccc3)OC(=O)[C@H]2[C@@H]1C(=O)NC[C@H](O)c1ccccc1)C(=O)OC` the composite z-score [1] was 1.65, the composite z-score [2] was -0.378 and the composite z-score [3] was 0.702. The z-score [4] was -0.267 (inactive), the composite z-score [5] was 0.928 and the composite z-score [6] was 1.26. The composite z-score [7] was 0.361, the composite z-score [8] was 0.682 and the composite z-score [9] was 0.521. The composite z-score [10] was 0.897, the composite z-score [11] was 1.39 and the z-score [12] was -2.08. For the same compound, the composite z-score [13] was 0.261, the composite z-score [14] was 0.0614 and the composite z-score [15] was -0.316. The composite z-score [16] was 0.285, the composite z-score [17] was 2.44 and the composite z-score [18] was 0.108. It also gave a composite z-score [19] of 2.19 and a composite z-score [20] of 0.971.
